Experimental data: the supplement of paper PMC8728848
Many of the other results were omitted from the sample, so the strongest signals are more common in it than they were.

Tests used:
Experiment in all cases: glycan array binding signal (z-score within array); higher = stronger binding
Conditions in all cases: glycan notation: IUPAC condensed, linker removed
[1] = molecular target: Gal(b1-4)GlcNAc(b1-2)Man(a1-3)Man(b1-4)GlcNAc(b1-4)GlcNAc
Method in brief: (§1)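 Glycan array data were curated from 3228 arrays in the Consortium for Functional Glycomics database and kept only where the protein sequence was available. Glycan names were converted to IUPAC-condensed notation, and columns mapping to the same glycan were averaged. The binding signal is a within-array Z-score, averaged across arrays of the same protein sequence at different concentrations or buffers and across linkers. Negative Z-scores can be read as non-binding.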

[2] = molecular target: Gal(b1-4)GlcNAc(b1-2)Man(a1-3)[GlcNAc(b1-2)Man(a1-6)]Man(b1-4)GlcNAc(b1-4)GlcNAc
Method in brief: as §1

[3] = molecular target: Gal(b1-4)GlcNAc(b1-3)Gal(b1-4)Glc
Method in brief: as §1

[4] = molecular target: Gal(b1-4)GlcNAc(b1-3)Gal(b1-4)GlcNAc(b1-2)[Gal(b1-4)GlcNAc(b1-3)Gal(b1-4)GlcNAc(b1-6)]Man(a1-6)[Gal(b1-4)GlcNAc(b1-3)Gal(b1-4)GlcNAc(b1-2)Man(a1-3)]Man(b1-4)GlcNAc(b1-4)[Fuc(a1-6)]GlcNAc
Method in brief: as §1

[5] = molecular target: Gal(b1-4)GlcNAc(b1-3)Gal(b1-4)GlcNAc(b1-3)Gal(b1-4)GlcNAc(b1-3)Gal(b1-4)GlcNAc(b1-2)Man(a1-3)[Gal(b1-4)GlcNAc(b1-3)Gal(b1-4)GlcNAc(b1-3)Gal(b1-4)GlcNAc(b1-3)Gal(b1-4)GlcNAc(b1-2)Man(a1-6)]Man(b1-4)GlcNAc(b1-4)[Fuc(a1-6)]GlcNAc
Method in brief: as §1

[6] = molecular target: Gal(b1-4)GlcNAc(b1-3)Gal(b1-4)GlcNAc(b1-3)Gal(b1-4)GlcNAc(b1-3)Gal(b1-4)GlcNAc(b1-3)Gal(b1-4)GlcNAc(b1-2)Man(a1-3)[Gal(b1-4)GlcNAc(b1-3)Gal(b1-4)GlcNAc(b1-3)Gal(b1-4)GlcNAc(b1-3)Gal(b1-4)GlcNAc(b1-3)Gal(b1-4)GlcNAc(b1-2)Man(a1-6)]Man(b1-4)GlcNAc(b1-4)GlcNAc
Method in brief: as §1

[7] = molecular target: Gal(b1-4)GlcNAc(b1-3)Gal(b1-4)GlcNAc(b1-3)Gal(b1-4)GlcNAc(b1-3)Gal(b1-4)GlcNAc(b1-3)Gal(b1-4)GlcNAc(b1-3)Gal(b1-4)GlcNAc(b1-2)Man(a1-3)[Gal(b1-4)GlcNAc(b1-3)Gal(b1-4)GlcNAc(b1-3)Gal(b1-4)GlcNAc(b1-3)Gal(b1-4)GlcNAc(b1-3)Gal(b1-4)GlcNAc(b1-3)Gal(b1-4)GlcNAc(b1-2)Man(a1-6)]Man(b1-4)GlcNAc(b1-4)GlcNAc
Method in brief: as §1

Gal3S(b1-4)Glc6S = molecular target: Gal3S(b1-4)Glc6S
Method in brief: as §1

Gal4S6S(b1-4)GlcNAc = molecular target: Gal4S6S(b1-4)GlcNAc
Method in brief: as §1

Gal6S(b1-4)Glc6S = molecular target: Gal6S(b1-4)Glc6S
Method in brief: as §1

Gal6S(b1-4)GlcNAc6S = molecular target: Gal6S(b1-4)GlcNAc6S
Method in brief: as §1

[8] = molecular target: GalNAc(b1-3)Gal(a1-6)Gal(b1-4)Glc
Method in brief: as §1

[9] = molecular target: GalNAc(b1-4)GlcNAc(b1-2)Man
Method in brief: as §1

[10] = molecular target: GalNAc(b1-4)GlcNAc(b1-2)Man(a1-3)[GalNAc(b1-4)GlcNAc(b1-2)Man(a1-6)]Man(b1-4)GlcNAc(b1-4)GlcNAc
Method in brief: as §1

[11] = molecular target: GlcNAc(a1-4)Gal(b1-4)GlcNAc(b1-3)Gal(b1-4)Glc
Method in brief: as §1

[12] = molecular target: GlcNAc(b1-3)Gal(b1-4)GlcNAc(b1-3)Gal(b1-4)GlcNAc(b1-3)Gal(b1-4)GlcNAc(b1-3)Gal(b1-4)GlcNAc(b1-2)Man(a1-3)[GlcNAc(b1-3)Gal(b1-4)GlcNAc(b1-3)Gal(b1-4)GlcNAc(b1-3)Gal(b1-4)GlcNAc(b1-3)Gal(b1-4)GlcNAc(b1-2)Man(a1-6)]Man(b1-4)GlcNAc(b1-4)[Fuc(a1-6)]GlcNAc
Method in brief: as §1

GlcNAc(b1-3)Man = molecular target: GlcNAc(b1-3)Man
Method in brief: as §1

[13] = molecular target: Man(a1-2)Man(a1-3)[Man(a1-2)Man(a1-6)]Man
Method in brief: as §1

[14] = molecular target: Man(a1-2)Man(a1-6)[Man(a1-3)]Man(a1-6)[Man(a1-2)Man(a1-2)Man(a1-3)]Man(b1-4)GlcNAc(b1-4)GlcNAc
Method in brief: as §1

[15] = molecular target: Neu5Ac(a2-3)Gal(b1-3)GlcNAc
Method in brief: as §1

[16] = molecular target: Neu5Ac(a2-3)Gal(b1-4)GlcNAc(b1-2)Man(a1-3)[Neu5Ac(a2-3)Gal(b1-4)GlcNAc(b1-2)Man(a1-6)]Man(b1-4)GlcNAc(b1-4)[Fuc(a1-6)]GlcNAc
Method in brief: as §1

[17] = molecular target: Neu5Ac(a2-3)Gal(b1-4)GlcNAc(b1-2)[Neu5Ac(a2-3)Gal(b1-4)GlcNAc(b1-6)]Man(a1-6)[Neu5Ac(a2-3)Gal(b1-4)GlcNAc(b1-2)Man(a1-3)][GlcNAc(b1-4)]Man(b1-4)GlcNAc(b1-4)GlcNAc
Method in brief: as §1

[18] = molecular target: Neu5Ac(a2-3)Gal(b1-4)GlcNAc(b1-3)Gal(b1-4)GlcNAc
Method in brief: as §1

[19] = molecular target: Neu5Ac(a2-3)Gal(b1-4)GlcNAc(b1-3)Gal(b1-4)GlcNAc(b1-2)Man(a1-3)[Neu5Ac(a2-3)Gal(b1-4)GlcNAc(b1-3)Gal(b1-4)GlcNAc(b1-2)Man(a1-6)]Man(b1-4)GlcNAc(b1-4)GlcNAc
Method in brief: as §1

[20] = molecular target: Neu5Ac(a2-3)Gal(b1-4)GlcNAc(b1-3)Gal(b1-4)GlcNAc(b1-3)GalNAc
Method in brief: as §1

[21] = molecular target: Neu5Ac(a2-3)Gal(b1-4)GlcNAc(b1-3)Gal(b1-4)GlcNAc(b1-3)[Neu5Ac(a2-3)Gal(b1-4)GlcNAc(b1-3)Gal(b1-4)GlcNAc(b1-6)]GalNAc
Method in brief: as §1

[22] = molecular target: Neu5Ac(a2-3)Gal(b1-4)GlcNAc(b1-6)[Gal(b1-3)]GalNAc
Method in brief: as §1

[23] = molecular target: Neu5Ac(a2-3)Gal(b1-4)[Fuc(a1-3)]GlcNAc(b1-3)Gal(b1-4)[Fuc(a1-3)]GlcNAc(b1-3)Gal(b1-4)[Fuc(a1-3)]GlcNAc
Method in brief: as §1

[24] = molecular target: Neu5Ac(a2-3)Gal(b1-4)[Fuc(a1-3)]GlcNAc(b1-3)GalNAc
Method in brief: as §1

Neu5Ac(a2-3)GalNAc = molecular target: Neu5Ac(a2-3)GalNAc
Method in brief: as §1

[25] = molecular target: Neu5Ac(a2-3)[GalNAc(b1-4)]Gal(b1-4)Glc
Method in brief: as §1

[26] = molecular target: Neu5Ac(a2-6)Gal(b1-4)GlcNAc(b1-3)GalNAc
Method in brief: as §1

[27] = molecular target: Neu5Ac(a2-6)GalNAc(b1-4)GlcNAc
Method in brief: as §1

[28] = molecular target: Neu5Ac(a2-6)GlcNAc(b1-4)GlcNAc
Method in brief: as §1

[29] = molecular target: Neu5Ac(a2-8)Neu5Ac(a2-8)Neu5Ac
Method in brief: as §1

[30] = molecular target: Neu5Ac(a2-8)Neu5Gc(a2-3)Gal(b1-4)GlcNAc
Method in brief: as §1

[31] = molecular target: Neu5Gc(a2-3)Gal(b1-3)GlcNAc
Method in brief: as §1

B1: PX14379A-bvu-539-28-539 (Bacteroides vulgatus) (protein)
chain: EPYSEIIEEDYVPTEADEIALLATTYSQLRFVMDWYGLFDLQEESGDVIVTPTRPNGWDDGGTYKQMHKHTWDNQQGQPQSIWDYCYKGIANANKILKRADEGFFTEESKPKVVAEVKGVRALWYSILCDTHGNIPIQTSFSEEVPVQSTRKQVFDFIINELKEVMPNLPTEVNKSTYGRLTQWGAKCLMARMYLNAGVYTGTPMWNECLEQCNDIINSGLFSLETNYTDIFKTENSGCVETIFAIPYDEVYNEGDNNGPVFGAHMKFLSSNSRKVFNMQTTPWGGSAANPQFINSYDPDDMRLKYTWLQGDQYSPDGVLITTFPNKLPSIYKTDTDDGYRVGKYEIKVGAKSLLSNDFPYFRYTEVLLMKAECLLRLGQNETEAAHIVSQIRERAFRESAHPEKATVDAAWLKGDTHINYGTLDEKGQIDDAGNTEVVELGGLYDEWGWEFAAEARRRTDMIRFGTYQKKSWFNHTPTANDLNGNSILFPIHLDHLNTNPNLQQNPGYAGK
glycan array binding signal (z-score) [1]: 0.346 | glycan array binding signal (z-score) [2]: 3.64 | glycan array binding signal (z-score) [3]: -0.017 | glycan array binding signal (z-score) [4]: 7.27 | glycan array binding signal (z-score) [5]: 0.984 | glycan array binding signal (z-score) [6]: 9.41 | glycan array binding signal (z-score) [7]: 0.819 | glycan array binding signal (z-score) (Gal3S(b1-4)Glc6S): -0.224 | glycan array binding signal (z-score) (Gal4S6S(b1-4)GlcNAc): -0.533 | glycan array binding signal (z-score) (Gal6S(b1-4)Glc6S): -0.28 | glycan array binding signal (z-score) (Gal6S(b1-4)GlcNAc6S): -0.175 | glycan array binding signal (z-score) [8]: 2.98 | glycan array binding signal (z-score) [9]: -0.549 | glycan array binding signal (z-score) [10]: -0.102 | glycan array binding signal (z-score) [11]: -0.444 | glycan array binding signal (z-score) [12]: 3.83 | glycan array binding signal (z-score) (GlcNAc(b1-3)Man): -0.278 | glycan array binding signal (z-score) [13]: -0.377 | glycan array binding signal (z-score) [14]: -0.361 | glycan array binding signal (z-score) [15]: -0.439 | glycan array binding signal (z-score) [16]: -0.571 | glycan array binding signal (z-score) [17]: -0.378 | glycan array binding signal (z-score) [18]: -0.185 | glycan array binding signal (z-score) [19]: 0.342 | glycan array binding signal (z-score) [20]: -0.138 | glycan array binding signal (z-score) [21]: -0.132 | glycan array binding signal (z-score) [22]: -0.388 | glycan array binding signal (z-score) [23]: -0.35 | glycan array binding signal (z-score) [24]: 5.8 | glycan array binding signal (z-score) (Neu5Ac(a2-3)GalNAc): -0.249 | glycan array binding signal (z-score) [25]: -0.297 | glycan array binding signal (z-score) [26]: -0.204 | glycan array binding signal (z-score) [27]: -0.211 | glycan array binding signal (z-score) [28]: -0.56 | glycan array binding signal (z-score) [29]: -0.382 | glycan array binding signal (z-score) [30]: 7.1 | glycan array binding signal (z-score) [31]: -0.228
